# ChEMBL document CHEMBL3988442, “University of Dundee, Small-Polar-MMV Screening Library” (2021)
# Hit rate of the full screen: of about 69,000 compounds, about 1,000 (1.4%) showed an effect of 50% or more. The list comes from a sample in which strong results are over-represented; it also holds similar structures and randomly drawn compounds.
# System: Leishmania donovani
# Test: Leishmania intramacrophage assay
# Type: functional, organism-based
# Set-up: scale not given: in the data most compounds retested in dose-response had high values
structure (smiles),measurement,setting,value
COCCCC(=O)N(C)c1ccc(F)c(Cl)c1,Percent Effect,"30.3 µM, […]",10.71%
O=c1oc(-c2ccc(F)cc2)nn1CN1CCCCC1,Percent Effect,30 µM,11.98%
COCCNC(=O)c1sc(Nc2ccc(Cl)cn2)nc1C,Percent Effect,"30 µM, 30.03 µM",-6.179%
COCC1CN(c2ccc(C)nn2)Cc2cnn(C)c21.O=C(O)C(F)(F)F.O=C(O)C(F)(F)F (stereo not drawn),Percent Effect,"30.3 µM, […]",1.62%
CCc1nc2c(N3CCC4(CC3)CC(=O)N(CC(C)C)C4)ncnc2o1,Percent Effect,"30.3 µM, […]",71.44%
CCc1nc2c(N3CCC4(CC3)CNC(=O)C4)ncnc2o1,Percent Effect,"30.3 µM, […]",11.46%
CCc1nc2c(N3CCC4(CC3)CC(=O)N(CC)C4)ncnc2o1,Percent Effect,"30.3 µM, […]",0.202%
CCOCC(=O)N1CCOCC2(CCN(c3ncccn3)C2)C1.O=C(O)C(F)(F)F (stereo not drawn),Percent Effect,"30.3 µM, […]",-3.02%
OCCC1CN(C2CCC2)CCN1C1CCCC1 (stereo not drawn),Percent Effect,"30 µM, 30.03 µM",24.92%
Clc1ccccc1CCN1CCN(c2ccc3nncn3n2)CC1,Percent Effect,30 µM,7.685%
O=C(CN1CCCC(c2ccn[nH]2)C1)Nc1nc2c(s1)CCCC2 (stereo not drawn),Percent Effect,"30.3 µM, […]",57.39%
O=C(CN1CCCC(c2ccn[nH]2)C1)Nc1nncs1 (stereo not drawn),Percent Effect,"30.3 µM, […]",11.72%
O=C(CN1CCCC(c2ccn[nH]2)C1)N1CCCc2ccccc21 (stereo not drawn),Percent Effect,"30.3 µM, […]",-7.148%
Cc1nnc(NC(=O)CN2CCCC(c3ccn[nH]3)C2)s1 (stereo not drawn),Percent Effect,"30.3 µM, […]",-18.19%
Cc1cc(C2CCCN(CC(=O)Nc3nc4c(s3)CCC4)C2)n[nH]1 (stereo not drawn),Percent Effect,"30.3 µM, […]",34.8%
O=C(CN1CCCC(c2ccn[nH]2)C1)Nc1nc2c(s1)CCC2 (stereo not drawn),Percent Effect,"30.3 µM, […]",51.08%
CN(C)CCN1C(=O)CC[C@@H]2[C@H]1CCN2C(=O)c1ccc(C#N)cc1.O=C(O)C(F)(F)F,Percent Effect,"30.3 µM, […]",2.551%
CCc1ccc(CN(CCCn2ccnc2)Cc2ccc(C)s2)o1.O=C(O)CC(O)(CC(=O)O)C(=O)O,Percent Effect,"30 µM, 30.03 µM",12.85%
Cc1ccc(CN(CCCn2ccnc2)Cc2c[nH]cn2)s1.O=C(O)CC(O)(CC(=O)O)C(=O)O,Percent Effect,"30 µM, 30.03 µM",29.23%
CC(NC(=O)N(C)Cc1ccsc1)c1ccc2c(c1)OCO2 (stereo not drawn),Percent Effect,"30 µM, 30.03 µM",29.16%
O=C(Nc1nncs1)NC1CCOc2ccccc21 (stereo not drawn),Percent Effect,"30 µM, 30.03 µM",-9.341%
Cn1cc(CN2CC[C@H]3O[C@@H](COCc4cccnc4)CC[C@H]32)cn1.O=C(O)C(F)(F)F.O=C(O)C(F)(F)F,Percent Effect,"30.3 µM, […]",18.07%
O=C(COc1ccccc1)NCC1CCN(Cc2ccsc2)CC1,Percent Effect,"30.3 µM, […]",8.301%
CCCS(=O)(=O)N1C[C@@H]2CN(Cc3ccoc3)CCO[C@@H]2C1.O=C(O)C(F)(F)F,Percent Effect,"30.3 µM, […]",15.12%
Cc1ccc(OCCCC(=O)Nc2nonc2C)cc1C,Percent Effect,"30.3 µM, […]",1.215%
Cc1ccsc1CCNC(=O)CCC(=O)NC1CCCC1,Percent Effect,"30.3 µM, […]",16.22%
Cc1ncsc1-c1nc(-c2cccc(CN3CCOCC3)c2)no1,Percent Effect,"30.3 µM, […]",19.67%
Cc1nn2c(-c3snnc3C)nnc2s1,Percent Effect,"30.3 µM, […]",93.73%
Cc1nnsc1-c1nnc2sc(C(C)C)nn12,Percent Effect,"30.3 µM, […]",39.28%
Cc1nnsc1-c1nnc2sc(C3CCC3)nn12,Percent Effect,"30.3 µM, […]",11.99%
CCN1CCN(Cc2ccnc(-c3cccnc3)n2)CC1.O=C(O)CC(O)(CC(=O)O)C(=O)O,Percent Effect,"30 µM, 30.03 µM",7.725%
Cc1ncsc1C(=O)N(C)Cc1ccsc1,Percent Effect,30 µM,23.48%
CCc1nc(NCC(=O)N2CCOCC2)c2c(n1)c(C)nn2CC,Percent Effect,"30 µM, 30.03 µM",6.056%
Cc1cc(NC(=O)NCC(C)N2CCc3ccccc32)no1 (stereo not drawn),Percent Effect,"30 µM, 30.03 µM",27.07%
CN(Cc1cccnc1N)Cc1cccc2ncccc12,Percent Effect,"30.3 µM, […]",48.64%
CN(Cc1cccc(OCCO)c1)Cc1cccc2ncccc12,Percent Effect,"30.3 µM, […]",37.97%
CN(Cc1cccc(CCN)c1)Cc1cccc2ncccc12,Percent Effect,"30.3 µM, […]",68.5%
CN(CCCc1cnn(C)c1)C(=O)C1CCC(=O)N(C2CCCC2)C1 (stereo not drawn),Percent Effect,"30.3 µM, […]",11.37%
COCCN1CCC(CNC(=O)C2(S(C)(=O)=O)CCCC2)CC1,Percent Effect,"30.3 µM, […]",19.2%
COCCN(C)C(C(=O)O)c1ccc(F)c(C)c1 (stereo not drawn),Percent Effect,"30.3 µM, […]",7.085%
CC(C)NC(=O)C1CN(Cc2ccc(F)cc2)CC12CCOCC2.O=C(O)C(F)(F)F (stereo not drawn),Percent Effect,"30.3 µM, […]",44.53%
NC(CC1CCCC1)c1ccc(Oc2ccccc2)cc1 (stereo not drawn),Percent Effect,"30.3 µM, […]",99.72%
Cl.NC(CC1CCCC1)c1ccccc1 (stereo not drawn),Percent Effect,"30.3 µM, […]",14.4%
OC(CN1CCN(CC2CCCCC2)CC1)c1ccccc1 (stereo not drawn),Percent Effect,"30.3 µM, […]",24.85%
CC(C)N(C)Cc1cc(=O)n2c(n1)CN(S(=O)(=O)C1CC1)CCC2.O=C(O)C(F)(F)F,Percent Effect,"30.3 µM, […]",28.49%
CC(C)N1CCO[C@@H]2CN(C(=O)NCc3ccccc3)CC[C@@H]2C1.O=C(O)C(F)(F)F,Percent Effect,"30.3 µM, […]",17.12%
CC(C)N1CCO[C@@H]2CN(C(=O)Cc3cccs3)CC[C@@H]2C1.O=C(O)C(F)(F)F,Percent Effect,"30.3 µM, […]",50.53%
CN1CCO[C@@H]2CN(C(=O)Cc3cccs3)CC[C@@H]2C1.O=C(O)C(F)(F)F,Percent Effect,"30.3 µM, […]",32.46%
CCOC(=O)c1nnc2ccccc2c1N1CCN(CC)CC1,Percent Effect,"30.3 µM, […]",18.05%
COc1ccc(-n2ccnc2-c2cnc(N(C)C)nc2)cc1OC,Percent Effect,"30.3 µM, […]",25.02%
CCS(=O)(=O)c1ccc(N2CCC(NC(C)=O)CC2)cc1,Percent Effect,"30 µM, 30.03 µM",-2.976%
CCNC(=O)NC1CCN(c2ccc(S(=O)(=O)CC)cc2)CC1,Percent Effect,"30.3 µM, […]",12.14%
CCS(=O)(=O)c1ccc(N2CCC(N)CC2)cc1,Percent Effect,"30.3 µM, […]",63.99%
CCS(=O)(=O)c1ccc(N2CCC(NC(=O)CCC(C)C)CC2)cc1,Percent Effect,"30 µM, 30.03 µM",63.78%
CCS(=O)(=O)c1ccc(N2CCC(NC(=O)C(C)SC)CC2)cc1 (stereo not drawn),Percent Effect,"30.3 µM, […]",27.86%
CCS(=O)(=O)c1ccc(N2CCC(NC(=O)CC3CCCC3)CC2)cc1,Percent Effect,"30.3 µM, […]",22.19%
CC(=O)NCCNCc1cn(CCN2CCSCC2)nc1C,Percent Effect,"30.3 µM, […]",28.55%
CN1C[C@H]2CN(Cc3cccc(OC(F)(F)F)c3)CCN2C1=O,Percent Effect,"30.3 µM, […]",-1.989%
O=C(Cc1cc2c(cc1Br)OCCO2)NC1CCS(=O)(=O)C1 (stereo not drawn),Percent Effect,"30.3 µM, […]",5.517%
CC(=O)c1ccc(C(=O)N2C[C@@H]3CC[C@H](C2)N(Cc2ccccc2)C3)s1,Percent Effect,"30.3 µM, […]",9.144%
COc1cc(F)cc(CNC(=O)Nc2ccn(CC(F)F)n2)c1,Percent Effect,"30.3 µM, […]",16%
Cc1cc2c(c(-c3cnccn3)c1)OC(CN)C2 (stereo not drawn),Percent Effect,"30.3 µM, […]",26.74%
NCC1Cc2cc(-c3cncc(C(=O)N4CCOCC4)n3)cc(Cl)c2O1 (stereo not drawn),Percent Effect,"30.3 µM, […]",7.347%
Cc1cc2c(c(-c3c[nH]c(C)n3)c1)OC(CN)C2 (stereo not drawn),Percent Effect,"30.3 µM, […]",38.87%
NCC1Cc2cc(-c3cncc(C(=O)N4CCCCC4)n3)cc(F)c2O1 (stereo not drawn),Percent Effect,"30.3 µM, […]",-28.1%
Cc1cc2c(c(-c3cncc(C(=O)N4CCCC4)n3)c1)OC(CN)C2 (stereo not drawn),Percent Effect,"30.3 µM, […]",74.06%
NCC1Cc2cc(Cl)cc(-c3cncc(C(=O)N4CCCCC4)n3)c2O1 (stereo not drawn),Percent Effect,"30.3 µM, […]",74.83%
CC(C)n1cc(N2CC(C(=O)N3CCN(C)CC3)CC2=O)cn1 (stereo not drawn),Percent Effect,"30.3 µM, […]",26.64%
O=C(c1cncc(Br)c1)N1CCCc2ccc(F)cc21,Percent Effect,"30.3 µM, […]",14.67%
CCc1c(C)nn(CC(=O)NC(C(=O)O)c2c(C)n[nH]c2C)c1C (stereo not drawn),Percent Effect,"30.3 µM, […]",12.75%
Cc1ccc(CN(C)Cc2cc(C3CC3)[nH]n2)c(O)n1,Percent Effect,"30.3 µM, […]",5.894%
Cc1nn(C)cc1S(=O)(=O)N[C@@H]1CC[C@@H](n2ccnc2C)[C@@H]1O,Percent Effect,"30.3 µM, […]",-29.93%
CN1CCC/C1=N\S(=O)(=O)c1ccc(NC(=O)c2ccco2)cc1,Percent Effect,30 µM,-21.5%
CCNC(=O)[C@@H]1C[C@H](NC(=O)c2cncnc2C)CN1Cc1ccsc1,Percent Effect,"30.3 µM, […]",37.2%
CCNC(=O)[C@@H]1C[C@@H](NC(=O)c2cccnc2O)CN1Cc1ccsc1,Percent Effect,"30 µM, 30.03 µM",19.61%
CCNC(=O)[C@@H]1C[C@@H](NC(=O)c2cnc[nH]c2=O)CN1Cc1ccsc1,Percent Effect,"30.3 µM, […]",54.56%
CC(=O)Cn1ncc(N2CCOCC2)cc1=O,Percent Effect,"30.3 µM, […]",4.61%
Fc1ccc(CN2CCCC(c3cc4ncccc4[nH]3)C2)cc1 (stereo not drawn),Percent Effect,"30.3 µM, […]",-0.4017%
CCOc1ccc(CN2CCCC(c3cc4ncccc4[nH]3)C2)cc1 (stereo not drawn),Percent Effect,"30.3 µM, […]",54.07%
CC(=O)Nc1ccc(CN2CCCC(c3cc4ncccc4[nH]3)C2)cc1 (stereo not drawn),Percent Effect,"30.3 µM, […]",40.95%
O=C(CC1NC(N2CCc3ccccc32)=NC1=O)Nc1ccc(Cl)cc1 (stereo not drawn),Percent Effect,"30.3 µM, […]",9.68%
Cc1nc(O)cc(CCNc2nccc(CCC(F)(F)F)n2)n1,Percent Effect,"30.3 µM, […]",19.16%
CC(Cn1cccn1)NC(=O)N1CCN(Cc2ccsc2)CC1 (stereo not drawn),Percent Effect,"30.3 µM, […]",0.9675%
CC(Cn1ccnc1)NC(=O)N1CCN(Cc2ccsc2)CC1 (stereo not drawn),Percent Effect,30 µM,56.49%
CC(Cn1ccnc1)NC(=O)N1CCN(Cc2ccncc2)CC1 (stereo not drawn),Percent Effect,30 µM,-0.977%
CN1C(=O)CC(C(=O)O)C12CCN(c1ccc3c(n1)CCCC3)CC2 (stereo not drawn),Percent Effect,"30.3 µM, […]",21.03%
CCn1ncnc1C(C)NC(=O)C1CCN(C(=O)COC)CC1 (stereo not drawn),Percent Effect,"30 µM, 30.03 µM",54.19%
CCn1ncnc1C(C)NC(=O)C1CCN(C(C)C)CC1 (stereo not drawn),Percent Effect,"30 µM, 30.03 µM",5.618%
CCn1ncnc1C(C)NC(=O)C1CCN(C2CCCCC2)CC1 (stereo not drawn),Percent Effect,"30.3 µM, […]",10.97%
CC(=O)NC(C)(C)C(=O)Nc1ncc(Cc2ccc(C)c(F)c2)s1,Percent Effect,"30 µM, 30.03 µM",11.96%
Cc1nn(C)c(C)c1-c1ccnc(N(C)Cc2noc(C(C)C)n2)n1,Percent Effect,"30.3 µM, […]",46.51%
Cc1nn(C)cc1-c1ccnc(N(C)Cc2noc(C(C)C)n2)n1,Percent Effect,"30.3 µM, […]",19.89%
Cc1nn(C)c(C)c1-c1ccnc(N(C)Cc2nc(C(C)C)no2)n1,Percent Effect,"30.3 µM, […]",52.75%
CCc1nc(CN(C)C2CCN(CCC(=O)N3CCCCC3)C2)no1 (stereo not drawn),Percent Effect,"30.3 µM, […]",22.94%
Fc1cnc(N2CCn3cc(CNc4ccccn4)nc3C2)nc1.O=C(O)C(F)(F)F.O=C(O)C(F)(F)F,Percent Effect,"30 µM, 30.03 µM",-20.21%
O=C(O)C(F)(F)F.O=C(c1ccc[nH]1)N1CCn2cc(CN3CCCC3)nc2C1,Percent Effect,"30 µM, 30.03 µM",-3.456%
O=C(Cc1ccc(F)cc1)N1CCn2cc(Cn3cccn3)nc2C1.O=C(O)C(F)(F)F,Percent Effect,"30 µM, 30.03 µM",-23.45%
O=C(O)C(F)(F)F.O=C(c1ccc[nH]1)N1CCn2cc(Cn3cccn3)nc2C1,Percent Effect,"30.3 µM, […]",51.47%
